In PubChem BioAssay (NCI) one finds growth data, which are given here for nine compounds.

Test systems include RPMI-8226 leukemia; OVCAR-8 ovarian; OVCAR-5 ovarian; OVCAR-4 ovarian; SK-OV-3 ovarian; IGROV1 ovarian; OVCAR-3 ovarian; HS 578T breast; NCI/ADR-RES ovarian; T-47D breast; BT-549 breast; MDA-MB-435 melanoma; SW-620 colon; MCF7 breast; HCT-116 colon; HCC-2998 colon; KM12 colon.
Experiment in all cases: NCI-60 one-dose screen, 48 h (100 = growth as untreated, 0 = no growth, -100 = all killed)
Holding throughout (conditions): 10 µM unless noted

The structures appear in SMILES notation. The panel holds about 83,000 compounds, 20% with a hit somewhere; the sample as a whole holds those more often.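 How to read the values: 0–100, growth inhibition (40 = 60% inhibited); 0, no net growth; -100 to 0, cell death (-40 = 40% of starting cells died; -100 = all dead).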 Values without a mark were called inactive. Activity calls are given as the source filed them. The calls were made as follows: active = growth percent below 10; inactive = the rest.

Take `CCCCc1oc2ccccc2c1C(=O)c1ccc(O)cc1`: the growth in the experiment on RPMI-8226 leukemia is 42.5%; with OVCAR-8 ovarian, 82.2%; in the experiment with OVCAR-5 ovarian, 84.3%; in the experiment with OVCAR-4 ovarian, 68.2%; in the experiment with SK-OV-3 ovarian, 94.4%; in the experiment on IGROV1 ovarian it was 79.6%. The growth in the experiment on OVCAR-3 ovarian was 94.3%; with HS 578T breast, 83.2%; in the experiment with NCI/ADR-RES ovarian it was 76.1%; in the experiment on T-47D breast, 75.3%; with BT-549 breast it was 70.1%; in the experiment on MDA-MB-435 melanoma, 52.2%. The growth in the experiment on SW-620 colon is 99.8%; in the experiment on MCF7 breast, 104%; in the experiment with HCT-116 colon, 83.2%; in the experiment with HCC-2998 colon, 460%; in the experiment on KM12 colon, 76.4%.

In the case of `COC(=O)C1=Nc2ccc(F)cc2/C1=C\c1sc(Nc2ccc(O)cc2)nc1O`, the growth is 62% in the experiment on RPMI-8226 leukemia; 83% in the experiment on OVCAR-8 ovarian; 98% with OVCAR-5 ovarian; 64.8% in the experiment on OVCAR-4 ovarian; 102% in the experiment on SK-OV-3 ovarian; 68.5% with IGROV1 ovarian. Moreover, the growth in the experiment on OVCAR-3 ovarian is 19.8%; in the experiment with HS 578T breast, 46.1%; in the experiment with NCI/ADR-RES ovarian it was 94.5%; in the experiment on T-47D breast it was 62.4%; with BT-549 breast, 35%; in the experiment on MDA-MB-435 melanoma, 0.954% (active). Further, the growth was 65.9% in the experiment on SW-620 colon; 22% in the experiment on MCF7 breast; 64% in the experiment with HCT-116 colon; 79.3% in the experiment on HCC-2998 colon; 49.5% with KM12 colon.

Turning to `CCC(C)Nc1ccc(NC(C)CC)cc1` (stereo unspecified), the growth in the experiment on RPMI-8226 leukemia is 65.8%; in the experiment with OVCAR-8 ovarian it was 89.2%; in the experiment with OVCAR-5 ovarian it was 103%; in the experiment on OVCAR-4 ovarian, 84.1%; in the experiment on SK-OV-3 ovarian it was 98.4%; in the experiment with IGROV1 ovarian it was 65.4%. For the same compound, the growth in the experiment on OVCAR-3 ovarian is 28.6%; in the experiment on HS 578T breast, 110%; with NCI/ADR-RES ovarian, 94.5%; with T-47D breast, 79.7%; in the experiment with MDA-MB-435 melanoma, 95.3%; in the experiment with SW-620 colon it was 106%. The growth in the experiment with MCF7 breast is 47.2%; in the experiment on HCT-116 colon, 28.2%; with HCC-2998 colon it was 80.2%; in the experiment with KM12 colon, 112%.

Consider `CCn1cc(CNc2ccc(C(=O)Nc3cc4cc(OC)c(OC)cc4c(C)n3)cc2)c(C)n1`, for which the growth in the experiment on RPMI-8226 leukemia was -0.529% (active); in the experiment with OVCAR-8 ovarian it was 1.1% (active); in the experiment with OVCAR-5 ovarian, 72.9%; in the experiment with OVCAR-4 ovarian it was 25%; with OVCAR-3 ovarian it was 33.7%; in the experiment with HS 578T breast, 82.7%. Moreover, the growth with NCI/ADR-RES ovarian was 13.4%; in the experiment on T-47D breast, -15.4% (active); in the experiment on BT-549 breast, -4.64% (active); in the experiment on MDA-MB-435 melanoma, 48.4%; with SW-620 colon it was 59.9%; in the experiment on MCF7 breast, 30%. Further, the growth is 25.4% in the experiment with HCT-116 colon, 62.2% in the experiment with HCC-2998 colon and 23% in the experiment with KM12 colon.

Consider `Cc1cccc(N2CCN(C(=S)c3ccc4c(c3)OCO4)CC2)c1`, for which the growth in the experiment with RPMI-8226 leukemia was 20%; with OVCAR-8 ovarian it was 27.6%; in the experiment on OVCAR-5 ovarian, 50.3%; with OVCAR-4 ovarian it was 66.6%; with SK-OV-3 ovarian it was 19.2%; in the experiment on IGROV1 ovarian, 31.3%. The growth with OVCAR-3 ovarian was -33.9% (active); with HS 578T breast, -27.7% (active); in the experiment on NCI/ADR-RES ovarian it was -18.6% (active); in the experiment with T-47D breast, 32.9%; in the experiment on BT-549 breast it was 32.9%; with MDA-MB-435 melanoma, -20.9% (active). The growth was 12.5% with MCF7 breast, 13.6% with HCT-116 colon, 13.2% in the experiment on HCC-2998 colon and 21.5% in the experiment with KM12 colon.

Take `Cc1nc2ccccc2c(/C=C/c2ccc(C(F)(F)F)cc2)c1C(=O)/C=C/c1ccccc1`: the growth with RPMI-8226 leukemia was -17.8% (active); in the experiment on OVCAR-8 ovarian it was -13% (active); in the experiment on OVCAR-5 ovarian it was -75.7% (active); in the experiment with OVCAR-4 ovarian it was -1.62% (active); with SK-OV-3 ovarian, 48.2%; with IGROV1 ovarian, -37.3% (active). Also, the growth in the experiment on OVCAR-3 ovarian is -62.7% (active); with HS 578T breast, -0.739% (active); in the experiment on NCI/ADR-RES ovarian, -33.8% (active); in the experiment on T-47D breast, -18.6% (active); in the experiment on BT-549 breast, -0.148% (active); in the experiment with MDA-MB-435 melanoma, -39.2% (active). The growth in the experiment on SW-620 colon was -40.8% (active); in the experiment with MCF7 breast, 4.74% (active); with HCT-116 colon, -74.9% (active); in the experiment with HCC-2998 colon, -74.7% (active); with KM12 colon, 4.07% (active).

Consider `O=C(/C=C/c1ccccc1)Nc1ncc(Cc2ccccc2)s1`, for which the growth is 20.2% with RPMI-8226 leukemia; 23.7% in the experiment on OVCAR-8 ovarian; 18.5% in the experiment on OVCAR-5 ovarian; 14.1% in the experiment with OVCAR-4 ovarian; 15.4% with SK-OV-3 ovarian; 26.1% in the experiment with IGROV1 ovarian. Moreover, the growth in the experiment on OVCAR-3 ovarian was -34.1% (active); in the experiment on HS 578T breast, 10.4%; in the experiment on NCI/ADR-RES ovarian, 2.68% (active); in the experiment with T-47D breast, 26.1%; in the experiment with BT-549 breast it was 42.9%; with MDA-MB-435 melanoma, -40.9% (active). Besides, the growth in the experiment with MCF7 breast is 17.2%; in the experiment with HCT-116 colon, 11.6%; with HCC-2998 colon, 11.9%; in the experiment with KM12 colon, 6.06% (active).

`CNC(=O)c1c(NC(=O)c2ccc(C(C)(C)C)cc2)sc2c(CN(C)C)c(O)ccc12`: the growth with RPMI-8226 leukemia was -28.1% (active); in the experiment on OVCAR-8 ovarian it was 23.7%; with OVCAR-5 ovarian, -30.9% (active); in the experiment on OVCAR-4 ovarian, 67.5%; in the experiment on SK-OV-3 ovarian, 34.1%; with IGROV1 ovarian, 20.3%. Besides, the growth in the experiment with OVCAR-3 ovarian is 32.7%; in the experiment with HS 578T breast, 54.7%; in the experiment on NCI/ADR-RES ovarian, 11.4%; in the experiment with T-47D breast, -3.98% (active); with BT-549 breast, 71.9%; in the experiment on MDA-MB-435 melanoma, -85% (active). Also, the growth in the experiment on SW-620 colon is -85.8% (active); in the experiment on MCF7 breast, -43.2% (active); in the experiment on HCT-116 colon, -88.4% (active); in the experiment with HCC-2998 colon, -83.6% (active); in the experiment on KM12 colon, -79.6% (active).

Take `COc1ccc(Cc2cnc(NC(=O)c3sc4ccccc4c3Cl)s2)cc1`: the growth is 28.3% in the experiment with RPMI-8226 leukemia; 18.7% with OVCAR-8 ovarian; 60.5% in the experiment with OVCAR-4 ovarian; 25.9% in the experiment with IGROV1 ovarian; -8.48% (active) in the experiment with OVCAR-3 ovarian; 8.78% (active) in the experiment with HS 578T breast. For the same compound, the growth with NCI/ADR-RES ovarian is 6.4% (active); with T-47D breast, 34.5%; in the experiment on BT-549 breast, 34.7%; in the experiment on MDA-MB-435 melanoma, -39.1% (active); with SW-620 colon it was 25%; with MCF7 breast, 17.5%. The growth with HCT-116 colon was 15.1%; in the experiment with HCC-2998 colon it was 25.6%; with KM12 colon, 16.7%.
